Data published in PubChem BioAssay (NCATS).
Several values for one entry are separate records, joined by “and”; a condition that tells them apart may be missing. Equal values may be shown once. Records with an inconclusive call do not appear. Unmarked numbers belong to inactive results. Calls follow the shape of the dose curve; as a rule, active = well fitted inhibition curve with a large enough effect; inconclusive = small, poorly fitted or top-dose-only effect; inactive = flat fitted curve, though single readings scatter.

Experiment: Drug repurposing screens with cells derived from glioblastoma tumor samples (AID 1345199); also: nearly all actives have a fitted effect of over 40% in size
Settings: GBM patient neurospheres viability, ATP luminescence, 48 h; at 45.9 µM (top of the series); tumour line B
Summary of the method: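 Four patient lines of CD133+ GBM neurospheres were screened at several concentrations; hits were retested in those lines plus three slower-growing GBM lines, using 48-hour treatment and ATP-based viability.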
% is scaled to controls: 0 for no effect and ±100 for the full control effect.

Row | SMILES | activity, negative = cell killing [%]
1 | Cc1cc(=O)c(C(=O)N[C@@H](C(=O)N[C@@H]2C(=O)N3C(C(=O)O)=C(CSc4nnnn4C)CS[C@H]23)c2ccc(O)cc2)c[nH]1 | -7.34
2 | O=c1[nH]c(=O)n([C@H]2C[C@H](O)[C@@H](CO)O2)cc1/C=C/Br | -10.7
3 | CNC(C)CCC=C(C)C (stereo not given) | -23.7
4 | O=C1c2ccccc2C(=O)C1c1ccc(F)cc1 | -20.2
5 | Nc1ncnc2c1ncn2CCOCP(=O)(O)O | 2.17

Same assay, conditions: GBM patient neurospheres viability, ATP luminescence, 48 h; at 45.9 µM (top of the series); tumour line D

Row | SMILES | activity, negative = cell killing
6 | c1ccc2c(c1)OCC(CN1CCCCC1)O2 (stereo not given) | -10.7%
7 | CCOC(=O)[C@H](CS)NCCN[C@@H](CS)C(=O)OCC | -8.47%
8 | C=CC[N+]1([C@H]2C[C@H]3[C@@H]4CC[C@H]5C[C@H](O)[C@@H](N6CCOCC6)C[C@]5(C)[C@H]4CC[C@]3(C)[C@H]2OC(C)=O)CCCC1 | -12.4%
9 | ClC(Cl)Cl | -13.8%
10 | CO[C@@H]1[C@H](OC(=O)/C=C/C=C/C=C/C=C/C(=O)O)CC[C@]2(CO2)[C@H]1[C@@]1(C)O[C@@H]1CC=C(C)C | -9.21%
11 | CC(C)Cc1ccc([C@@H](C)C(=O)NS(C)(=O)=O)cc1 | -14.1%
12 | CNCC(=O)N[C@@H](CCCN=C(N)N)C(=O)N[C@H](C(=O)N[C@@H](Cc1ccc(O)cc1)C(=O)N[C@H](C(=O)N[C@@H](Cc1cnc[nH]1)C(=O)N1CCC[C@H]1C(=O)N[C@@H](C)C(=O)O)C(C)C)C(C)C | -7.19%
13 | C=CC(C)(O)CC/C=C(\C)CCC=C(C)C (stereo not given) | -9.56%
14 | OC[C@H]1O[C@@H](O[C@H]2[C@H](O)[C@@H](O)[C@H](O)O[C@@H]2CO)[C@H](O)[C@@H](O)[C@@H]1O | 6.26%
15 | OCCOCCOCCO | -3.68%
16 | CO/N=C(/C(=O)N[C@@H]1C(=O)N2C(C(=O)O)=C(COC(N)=O)CS[C@H]12)c1ccco1 | -9.35% and -16.7%
17 | CO[C@H]1O[C@@H]2O[C@@]3(C)CC[C@H]4[C@H](C)CC[C@@H]([C@H]1C)[C@@]24OO3 | 1.49%
18 | Cc1ccc(C(C)(C)c2ccc(C)cc2)cc1 | -1.07%
19 | NCCO/C=C/[C@H](N)C(=O)O | 5.28%
20 | CCN(CC)CCOc1ccccc1OC | -13.8%
21 | NCC[C@H](O)C(=O)N[C@@H]1C[C@H](N)[C@@H](O[C@H]2O[C@H](CN)[C@@H](O)[C@H](O)[C@H]2O)[C@H](O)[C@H]1O[C@H]1O[C@H](CO)[C@@H](O)[C@H](N)[C@H]1O | -17.9%
22 | CCCCCCCCCCCCCCCCCC(=O)OC[C@@H](O)[C@H]1OC[C@H](O)[C@H]1O | 2.86%
23 | OC[C@H]1O[C@@](CO)(O[C@H]2O[C@H](CO)[C@@H](O)[C@H](O)[C@H]2O)[C@@H](O)[C@@H]1O | -14.4%
24 | O=C(O)/C=C/C(=O)Nc1ccc(S(=O)(=O)Nc2nccs2)cc1 | -8.87%
25 | [O-][N+](=Nc1ccccc1)c1ccccc1 | -9.27%
26 | Oc1ccc(Cl)c2c1CCC2 | -3.41%
27 | Oc1cccc(O)c1O | 2.75%
28 | CC1=CC(=O)NS(=O)(=O)O1 | 0.134%
29 | OC[C@H]1O[C@@H]2O[C@H]3[C@H](O)[C@@H](O)[C@@H](O[C@H]4[C@H](O)[C@@H](O)[C@@H](O[C@H]5[C@H](O)[C@@H](O)[C@@H](O[C@H]6[C@H](O)[C@@H](O)[C@@H](O[C@H]7[C@H](O)[C@@H](O)[C@@H](O[C@H]1[C@H](O)[C@H]2O)O[C@@H]7CO)O[C@@H]6CO)O[C@@H]5CO)O[C@@H]4CO)O[C@@H]3CO | -5.74%
30 | C(=C\c1ccncc1)/c1ccccc1 | -13.7% and -5.95%
31 | O=C(O)Cc1nn(Cc2ccc(Br)cc2F)c(=O)c2ccccc12 | -12.1%
32 | Cc1cc(=O)c(C(=O)N[C@@H](C(=O)N[C@@H]2C(=O)N3C(C(=O)O)=C(CSc4nnnn4C)CS[C@H]23)c2ccc(O)cc2)c[nH]1 | 13%
33 | O=c1[nH]c(=O)n([C@H]2C[C@H](O)[C@@H](CO)O2)cc1/C=C/Br | -3.23%
34 | O=C1c2ccccc2C(=O)C1c1ccc(F)cc1 | -13.5%
35 | Nc1ncnc2c1ncn2CCOCP(=O)(O)O | -1.17%
